These results are taken from PubChem BioAssay.

Each structure is given as a SMILES string.

The test in a line: calcein-AM signal in unstimulated myeloma cells – cell-based, calcein-AM fluorescence, 48 h, PK04 Diversity Set, profiling panel (AID 1166).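 Note: cells grown under basal conditions without added stimulus; test concentration not given here.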 To be noted: RPMI8226 myeloma viability, higher = more signal.
Turning to `CCCCCCc1nc(C2CC2)cc2c1[Si](C(C)C)(C(C)C)OC2`, the z-score is -1.92. Turning to `COc1ccc([Si](C)(C)[C@H]2[C@H](CCO)O[C@@]3(C(=O)N(Cc4cccc(N5C(=O)COc6ccccc65)c4)c4ccccc43)[C@@H]2C)cc1`, the z-score was -3.93. Under `C=C(/C(=C/C[C@H](OC(=O)c1ccncc1)c1ccc(CO)o1)c1cc(C(=O)OC)ccc1OC)C(C)C` stands -0.524. With `COC(=O)[C@@]1(Cc2ccccc2N=[N+]=[N-])N=C(c2ccc(OCCCO)cc2)O[C@H]1c1ccccc1N=[N+]=[N-]` the figure was -4.04. For `O=C1O[C@H](c2ccccc2)[C@H](c2ccccc2)N2[C@H]1[C@@H](C(=O)Nc1nc3ccccc3s1)[C@]1(C(=O)Nc3ccccc31)[C@H]2c1ccc(OCCO)cc1`, the z-score was -1.35. `C=CCC(OC(C)=O)[C@@H]1[C@@H](N(Cc2cc3ccccc3o2)C(=O)c2ccc(C)cc2)c2cc(OCCCO)ccc2N1C(=O)Cc1ccc(OC)cc1` (some centres undefined): the z-score was 0.166. Regarding `C[C@@H]1ON(c2ccc(C(=O)OC(C)(C)C)cc2)[C@H](c2ccc(O)cc2)[C@H]1C(=O)N1C(=O)OC[C@H]1Cc1ccccc1`, the z-score is -4.04. As to `C=CCNC(=O)[C@H]1[C@@H]2C(=O)O[C@@H](c3ccccc3)[C@@H](c3ccccc3)N2[C@@H](c2ccc(O)cc2)[C@]12C(=O)Nc1ccc(C#CC3(O)CCCCCC3)cc12`, the z-score was -4.08.

Turning to `CCCC[C@@H]1C[C@H]1[C@@H](NC(=O)Cc1ccccc1)c1ccc(-c2ccccc2)cc1`, the z-score is -1.48. Under `C=C(COC)/C(=C/C[C@H](OC(=O)c1ccncc1)c1ccccc1OCCO)c1cnc2ccccc2c1` stands -0.533; under `[N-]=[N+]=Nc1ccccc1[C@@H]1OC(c2ccc(OCCCO)cc2)=N[C@]1(Cc1ccccc1)C(=O)NCC(O)CO` (some centres undefined), -1.81.

For the compound `CC(C)N1CC=CC23O[C@@H]4C=CCOC(=O)[C@@H]4[C@H]2C(=O)N(CCCO)[C@@H]3C1=O` (some centres undefined), the z-score was -0.258.

Consider `CC(c1ccccc1)C(O)C1C=CC2C(=O)N(c3ccccc3)C(=O)C2N1Nc1ccc([N+](=O)[O-])cc1` (centres undefined), for which the z-score was -0.129. For the compound `CC(C)C(CO)N1C(=O)[C@@H]2C3C(=O)OCCC/C=C\[C@H]3OC23C=CCN(C(C)(C)C)C(=O)[C@@H]13` (some centres undefined), the z-score was 0.851. Take `COCCCNC(=O)[C@@]1(Cc2ccccc2N=[N+]=[N-])N=C(c2ccc(OCCCO)cc2)O[C@H]1c1ccccc1`: the z-score was -2.78. Under `CN1C(=O)C2C=CC(C(O)c3ccc(F)cc3)N(Nc3ccccc3)C2C1=O` (centres undefined) stands 0.196; under `COCCOC(=O)N1C(=O)[C@@]2(c3cc(C#CC4=CCCCC4)ccc31)[C@H](c1ccc(OCCO)cc1)N1[C@H](c3ccccc3)[C@H](c3ccccc3)OC(=O)[C@H]1[C@@H]2C(=O)NC[C@H](O)c1ccccc1`, -2.03; under `COC(=O)C1=CC(CCCO)=CC(C2CC2)N(C)C=C1C(=O)OC` (centres undefined), 2.02. `O=C(NCC(F)(F)F)[C@@H]1c2ccccc2C(=O)N(Cc2ccc(OC(F)(F)F)cc2)[C@H]1c1ccc(CO)cc1`: the z-score is -0.207. With `COc1cccc(/C=C/C=O)c1` the figure was -0.803.

On to `COC(=O)C(CC#Cc1ccc2c(c1)[C@]1(C(=O)N2)[C@H](c2ccccc2OCCO)N2[C@H](c3ccccc3)[C@H](c3ccccc3)OC(=O)[C@H]2[C@@H]1C(=O)NC[C@H](O)c1ccccc1)C(=O)OC`, for which the z-score was -4.55.

Take `CC(C)OC(=O)C=C1C[C@@H](c2ccc(C(F)(F)F)cc2)O[C@@H](c2ccc(C(F)(F)F)cc2)O1`: the z-score is -1.51. Under `CN(C)C(=O)[C@@]1(Cc2ccccc2CN=[N+]=[N-])N=C(c2ccc(OCCCO)cc2)O[C@H]1c1ccccc1CN=[N+]=[N-]` stands -3.77; under `CCCNC(=O)[C@@]1(c2ccc([N+](=O)[O-])cc2)CC(=O)N(C2CCCCC2)[C@@H]1c1ccc(CO)cc1`, 0.46; under `CC(C)N1C(=O)C[C@@](C(=O)NCCCN(C)C)(c2ccc([N+](=O)[O-])cc2)[C@H]1c1ccc(CO)cc1`, 0.768. On to `O=C1N(Cc2ccccc2)Cc2ccccc2[C@@H]2OC(c3ccc(OCCCO)cc3)=N[C@]12CCS(=O)(=O)c1ccccc1`, for which the z-score was -1.08. On to `COC(=O)[C@@]1(Cc2ccc(OC)cc2)[C@@H]2C(=CC(=O)[C@H]2CC(=O)C(=O)N(C)C)CN1C(=O)c1ccccc1`, for which the z-score was -4.37. With `COc1ccc([Si](C)(C)[C@@H]2[C@@H](CC(=O)N3Cc4ccccc4C[C@H]3CO)O[C@]3(C(=O)N(C)c4ccccc43)[C@H]2C)cc1` the figure was -4.4; with `C=C[C@@H](COC(C)=O)N(C(=O)OC(C)(C)C)S(=O)(=O)c1ccc(Br)cc1`, 0.643.
